Data: PubChem BioAssay (Tox21)
Unmarked numbers belong to inactive results. Active and inactive are the calls of the source. Calls come from the whole dose curve; as a rule, active = well fitted activation curve with a large enough effect in the repeat runs; inconclusive = weak or mixed curves; inactive = flat fitted curve, though single readings scatter.

Test: Caspase-3/7 induction in CHO-K1 cells by small molecules, qHTS assay (AID 1346980); note: nearly all actives have a fitted effect of over 15% in size
Details: CHO-K1 caspase-3/7 induction, Caspase-Glo luminescence, 17 h; series mostly up to 92.4 µM
Source text: National Center for Advancing Translational Sciences [NCATS]
NIH Chemical Genomics Center [NCGC]
U.S. Environmental Protection Agency [EPA]
National Institutes of Environmental Health Sciences [NIEHS]
National Toxicology Program [NTP]
Apoptosis is a process of programmed cell death and plays a central role in the development of multicellular organisms. It is a highly regulated process and induces cell death by activating caspases, which are the members of cysteine aspartic acid-specific protease (caspase) family. Caspases involved in apoptosis are classified by their mechanism of action as initiator caspases (caspase-2, -8, -9 and -10) and executioner caspases (caspase-3, -6, and -7). Inhibition of apoptosis results in number of cancers, autoimmune diseases, inflammatory diseases and viral infection. To identify small molecule compounds that induce apoptosis, a homogeneous, luminescent Caspase-Glo 3/7 assay was used. Wild type CHO-K1 cells were used to screen Tox21 libraries for identifying caspase-3/7 activity inducers.
CHO-K1 cells were dispensed at 1,500 per well in 5uL of culture medium into white solid bottom 1536-well plates (Corning Life Sciences, Corning, NY) using a Multidrop Combi (Thermo Scientific, Waltham, MA) dispenser. The assay plates were incubated at 37 C and 5% CO2 for 5hr, and then 23nL of compounds dissolved in DMSO and positive control were transferred using a Pintool station (Wako, San Diego, CA). The assay plates were incubated at 37C and 5% CO2 for 17hr. For caspase-3/7 activity read, 4uL of Caspase-Glo 3/7 reagent (Promega Corporation, Madison, WI) was added to each well of the assay plates using Flying Reagent Dispenser (FRD, Aurora Discovery, San Diego, CA) and incubated the assay plates at room temperature for 30min. The luminescence signal was quantified using a ViewLux plate reader (Perkin Elmer, Shelton, CT).
% is set by controls: 0 for no effect and ±100 for the full control effect.

SMILES	outcome	caspase-3/7 activation
C=C(Cl)CCl	inactive	–
C=CCN1CC[C@]23CCCC[C@H]2[C@H]1Cc1ccc(O)cc13	inactive	–
CC[C@@H](CO)NC(=O)[C@@H]1C=C2c3cccc4c3c(cn4C)C[C@H]2N(C)C1	inactive	–
CCOC1Oc2ccc(OS(C)(=O)=O)cc2C1(C)C (stereo not given)	inactive	–
Oc1ccc2c3c1O[C@H]1[C@@H](O)C=C[C@H]4[C@@H](C2)NCC[C@@]341	inactive	–
CCN[C@@H](C)Cc1cccc(C(F)(F)F)c1	inactive	–
C[C@H](CN1CCOCC1)C(C(=O)N1CCCC1)(c1ccccc1)c1ccccc1	inactive	–
CC(Cl)(Cl)Cl	inactive	–
C/C=C/CC#N	inactive	–
CC(C)(C1CCC(O)CC1)C1CCC(O)CC1 (stereo not given)	inactive	–
C1CN2CCC1CC2	inactive	–
CN(C)C1CCCCC1	inactive	–
C=C1CC[C@@]2(O)[C@H]3Cc4ccc(O)c5c4[C@@]2(CCN3CC2CC2)[C@H]1O5	inactive	–
CCCCCCC1CCOC1=O (stereo not given)	inactive	–
CCC1(c2ccccc2)CCC(=O)NC1=O (stereo not given)	inactive	–
NCCOS(=O)(=O)O	inactive	–
O=C1C2CC=CCC2C(=O)N1SC(Cl)(Cl)Cl (stereo not given)	inactive	–
CCCC(C)C1(CC)C(=O)N=C(S)NC1=O (stereo not given)	inactive	–
COc1cccc(C=O)c1	inactive	–
Cc1ccc2c(c1)C1CN(C)CCC1N2 (stereo not given)	–	-0.28% [at 19 µM]

SMILES	outcome	caspase-3/7 activation
COc1cc(CCN)cc(OC)c1OC	inactive	–
CN(CCO)CCO	inactive	–
O=c1[nH]c2ccccc2o1	inactive	–
CCOc1cc(OP(=S)(OC)OC)nc(CC)n1	inactive	–
C=CC1(C)OC(=O)N(c2cc(Cl)cc(Cl)c2)C1=O (stereo not given)	inactive	–
CCOC(=O)C(SP(=S)(OC)OC)c1ccccc1 (stereo not given)	inactive	–
CC(=O)CN(CC(C)=O)N=O	inactive	–
CCCCCCCC(=O)Cl	inactive	–
C#CC(C)(C)O	inactive	–
C=CC=O	inactive	–
CN(C)CCc1c[nH]c2cccc(OP(=O)(O)O)c12	inactive	–
c1cncc([C@@H]2CCCCN2)c1	inactive	–
CCOC(=O)c1ncn2c1CN(C)C(=O)c1c(I)cccc1-2	inactive	–
O=[N+]([O-])c1cccc(CCl)c1	inactive	–
Clc1cc2c(cc1Cl)Oc1cc(Cl)c(Cl)cc1O2	–	0.0442% [at 0.349 µM]
Cl/C=C/CCl	inactive	–
CCC(=O)c1ccc(Cl)cc1	inactive	–
ClC(Cl)(Cl)Cl	inactive	–
CC(=O)OCC1=C(C(=O)O)N2C(=O)[C@@H](N)[C@H]2SC1	–	0.439% [at 19 µM]
CN(C)CCN(C)C	inactive	–
